In publication PMC7862700, “An all-to-all approach to the identification of sequence-specific readers for epigenetic DNA modifications on cytosine”:

What was measured:
Test in all cases: DAPPL (digital affinity profiling via proximity ligation, sequencing); 10 mM Tris-HCl pH 7.5, 50 mM NaCl, 1 mM DTT, 4% glycerol, room temperature, 30 min; GST-TFs on glutathione beads, 16-mer random dsDNA library, 0.1% formaldehyde crosslink after washing; high values mean tight binding
Details in all cases: protein: recombinant; tags: N-terminal GST; dsDNA, one strand shown
ERF = target: T1, ERF (Homo sapiens, UniProt P50548 1-548)
T1 sequence: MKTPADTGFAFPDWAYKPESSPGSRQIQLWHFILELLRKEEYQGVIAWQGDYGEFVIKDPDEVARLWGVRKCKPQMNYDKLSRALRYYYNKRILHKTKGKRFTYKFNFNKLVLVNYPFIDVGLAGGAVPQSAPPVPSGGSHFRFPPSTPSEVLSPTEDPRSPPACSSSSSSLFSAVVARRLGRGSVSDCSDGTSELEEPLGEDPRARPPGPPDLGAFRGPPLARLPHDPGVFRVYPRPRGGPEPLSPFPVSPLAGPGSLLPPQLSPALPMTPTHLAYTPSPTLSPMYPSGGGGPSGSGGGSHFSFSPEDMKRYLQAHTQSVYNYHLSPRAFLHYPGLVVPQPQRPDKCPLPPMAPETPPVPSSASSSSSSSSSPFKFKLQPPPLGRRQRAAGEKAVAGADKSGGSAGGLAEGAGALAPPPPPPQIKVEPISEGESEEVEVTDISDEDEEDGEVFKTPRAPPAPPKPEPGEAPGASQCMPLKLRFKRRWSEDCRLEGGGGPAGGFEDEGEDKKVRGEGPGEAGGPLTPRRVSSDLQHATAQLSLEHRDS
Method in brief: (§1)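 Human transcription factors were made in yeast as GST fusions, captured on glutathione beads and barcoded with DNA. With a tag-only sample included, the pool was incubated with 200 nmole of a random double-stranded 16-mer DNA library in Tris/NaCl/DTT/glycerol buffer at room temperature for 30 min, then crosslinked with 0.1% formaldehyde after washing, ligated by proximity, amplified and sequenced. For binding signal, each hexamer's read frequency for a factor is divided by its frequency for the tag-only sample.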

ETV3L = target: T2, ETV3L (Homo sapiens, UniProt Q6ZN32 1-361)
T2 sequence: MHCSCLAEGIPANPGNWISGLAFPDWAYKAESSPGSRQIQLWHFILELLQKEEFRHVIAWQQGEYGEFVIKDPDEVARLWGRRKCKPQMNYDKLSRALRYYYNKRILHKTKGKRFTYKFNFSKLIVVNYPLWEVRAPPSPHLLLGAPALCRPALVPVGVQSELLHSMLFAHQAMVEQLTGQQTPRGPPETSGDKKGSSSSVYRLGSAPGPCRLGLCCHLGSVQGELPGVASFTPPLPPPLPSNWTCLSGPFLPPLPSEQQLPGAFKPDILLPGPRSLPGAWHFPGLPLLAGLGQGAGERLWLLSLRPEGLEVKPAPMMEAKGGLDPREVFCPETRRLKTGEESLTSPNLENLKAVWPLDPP
Method in brief: as §1

ETS2 = target: T3, ETS2 (Homo sapiens, UniProt P15036 1-469)
T3 sequence: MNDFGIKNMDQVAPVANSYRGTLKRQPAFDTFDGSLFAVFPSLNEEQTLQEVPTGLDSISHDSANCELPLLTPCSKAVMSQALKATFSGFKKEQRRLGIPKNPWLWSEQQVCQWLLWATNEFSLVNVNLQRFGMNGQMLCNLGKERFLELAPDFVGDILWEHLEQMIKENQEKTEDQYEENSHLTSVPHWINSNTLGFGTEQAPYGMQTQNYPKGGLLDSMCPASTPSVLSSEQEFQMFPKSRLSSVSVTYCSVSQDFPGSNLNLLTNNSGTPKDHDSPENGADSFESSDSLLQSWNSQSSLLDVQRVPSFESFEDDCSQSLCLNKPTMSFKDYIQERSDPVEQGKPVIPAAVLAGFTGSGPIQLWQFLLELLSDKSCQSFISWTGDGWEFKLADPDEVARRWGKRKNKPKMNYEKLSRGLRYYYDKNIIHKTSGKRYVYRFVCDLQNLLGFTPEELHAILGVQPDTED
Method in brief: as §1

SPDEF = target: T4, SPDEF (Homo sapiens, UniProt O95238 1-335)
T4 sequence: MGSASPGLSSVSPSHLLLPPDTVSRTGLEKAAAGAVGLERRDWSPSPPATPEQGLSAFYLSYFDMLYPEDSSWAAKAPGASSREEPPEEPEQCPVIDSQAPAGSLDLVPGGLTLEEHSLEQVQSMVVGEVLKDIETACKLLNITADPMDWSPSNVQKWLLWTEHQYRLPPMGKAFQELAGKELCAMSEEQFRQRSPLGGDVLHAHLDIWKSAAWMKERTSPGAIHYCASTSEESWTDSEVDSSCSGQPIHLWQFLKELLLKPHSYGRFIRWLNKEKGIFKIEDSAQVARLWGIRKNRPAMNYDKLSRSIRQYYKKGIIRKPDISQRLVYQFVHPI
Method in brief: as §1

ETV7 = target: T5, ETV7 (Homo sapiens, UniProt Q9Y603 1-341)
T5 sequence: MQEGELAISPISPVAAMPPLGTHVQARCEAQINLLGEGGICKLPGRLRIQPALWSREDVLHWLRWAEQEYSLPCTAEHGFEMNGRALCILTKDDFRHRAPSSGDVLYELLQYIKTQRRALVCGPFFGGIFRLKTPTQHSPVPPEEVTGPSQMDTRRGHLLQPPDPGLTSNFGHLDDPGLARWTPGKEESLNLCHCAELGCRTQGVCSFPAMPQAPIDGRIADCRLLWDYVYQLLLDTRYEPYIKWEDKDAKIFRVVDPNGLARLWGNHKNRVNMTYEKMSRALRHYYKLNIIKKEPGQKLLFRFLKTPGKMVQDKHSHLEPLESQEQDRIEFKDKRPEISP
Method in brief: as §1

ELF5 = target: T6, ELF5 (Homo sapiens, UniProt Q9UKW6-2 1-255)
T6 sequence: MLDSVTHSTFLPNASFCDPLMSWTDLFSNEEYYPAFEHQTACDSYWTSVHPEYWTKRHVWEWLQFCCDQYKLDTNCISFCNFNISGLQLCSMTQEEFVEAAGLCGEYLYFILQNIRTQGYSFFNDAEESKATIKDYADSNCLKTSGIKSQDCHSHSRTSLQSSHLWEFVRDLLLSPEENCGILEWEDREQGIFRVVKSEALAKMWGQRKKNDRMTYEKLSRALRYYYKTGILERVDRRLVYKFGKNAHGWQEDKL
Method in brief: as §1

ETV3 = target: T7, ETV3 (Homo sapiens, UniProt P41162-2 1-143)
T7 sequence: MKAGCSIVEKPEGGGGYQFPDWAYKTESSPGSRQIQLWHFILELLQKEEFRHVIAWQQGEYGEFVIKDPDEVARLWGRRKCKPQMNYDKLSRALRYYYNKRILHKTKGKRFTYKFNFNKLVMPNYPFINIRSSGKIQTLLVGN
Method in brief: as §1

ETV6 = ETV6 (Homo sapiens, UniProt P41212 1-452)
Method in brief: as §1

ETV6, sequence (P41212 whole entry): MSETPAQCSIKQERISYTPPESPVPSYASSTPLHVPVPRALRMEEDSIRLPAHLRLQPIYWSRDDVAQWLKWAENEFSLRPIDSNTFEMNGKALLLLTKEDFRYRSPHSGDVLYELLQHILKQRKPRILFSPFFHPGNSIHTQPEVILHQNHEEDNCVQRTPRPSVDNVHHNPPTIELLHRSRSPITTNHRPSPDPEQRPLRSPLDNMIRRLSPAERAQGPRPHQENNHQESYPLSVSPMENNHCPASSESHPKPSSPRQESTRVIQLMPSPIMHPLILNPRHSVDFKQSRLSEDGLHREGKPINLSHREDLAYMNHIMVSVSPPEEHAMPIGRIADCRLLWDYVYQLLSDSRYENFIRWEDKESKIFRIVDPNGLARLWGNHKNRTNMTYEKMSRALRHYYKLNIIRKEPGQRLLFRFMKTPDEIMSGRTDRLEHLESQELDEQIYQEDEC

Row | Sequence | binding signal (ERF) | binding signal (ETV3L) | binding signal (ETS2) | binding signal (SPDEF) | binding signal (ETV7) | binding signal (ELF5) | binding signal (ETV3) | binding signal (ETV6)
1 | TTACTC | 1.27 fold enrichment (6-mer frequency, TF over GST control) | 1.15 fold enrichment (6-mer frequency, TF over GST control) | 1.37 fold enrichment (6-mer frequency, TF over GST control) | 1.28 fold enrichment (6-mer frequency, TF over GST control) | 1.29 fold enrichment (6-mer frequency, TF over GST control) | 1.21 fold enrichment (6-mer frequency, TF over GST control) | 1.29 fold enrichment (6-mer frequency, TF over GST control) | 1.27 fold enrichment (6-mer frequency, TF over GST control)
2 | CCCGTA | 1.09 fold enrichment (6-mer frequency, TF over GST control) | 1.19 fold enrichment (6-mer frequency, TF over GST control) | 1.2 fold enrichment (6-mer frequency, TF over GST control) | 1.24 fold enrichment (6-mer frequency, TF over GST control) | 1.12 fold enrichment (6-mer frequency, TF over GST control) | 1.21 fold enrichment (6-mer frequency, TF over GST control) | 1.21 fold enrichment (6-mer frequency, TF over GST control) | 1.25 fold enrichment (6-mer frequency, TF over GST control)
3 | TAGTTA | 1.18 fold enrichment (6-mer frequency, TF over GST control) | 1.1 fold enrichment (6-mer frequency, TF over GST control) | 1.12 fold enrichment (6-mer frequency, TF over GST control) | 1.06 fold enrichment (6-mer frequency, TF over GST control) | 1.1 fold enrichment (6-mer frequency, TF over GST control) | 1.06 fold enrichment (6-mer frequency, TF over GST control) | 1.12 fold enrichment (6-mer frequency, TF over GST control) | 1.16 fold enrichment (6-mer frequency, TF over GST control)
4 | GATCTT | 1.15 fold enrichment (6-mer frequency, TF over GST control) | 1.15 fold enrichment (6-mer frequency, TF over GST control) | 1.15 fold enrichment (6-mer frequency, TF over GST control) | 1.42 fold enrichment (6-mer frequency, TF over GST control) | 1.28 fold enrichment (6-mer frequency, TF over GST control) | 1.29 fold enrichment (6-mer frequency, TF over GST control) | 1.24 fold enrichment (6-mer frequency, TF over GST control) | 1.14 fold enrichment (6-mer frequency, TF over GST control)
5 | ATTAAT | 1.25 fold enrichment (6-mer frequency, TF over GST control) | 1.18 fold enrichment (6-mer frequency, TF over GST control) | 1.27 fold enrichment (6-mer frequency, TF over GST control) | 1.23 fold enrichment (6-mer frequency, TF over GST control) | 1.21 fold enrichment (6-mer frequency, TF over GST control) | 1.18 fold enrichment (6-mer frequency, TF over GST control) | 1.25 fold enrichment (6-mer frequency, TF over GST control) | 1.3 fold enrichment (6-mer frequency, TF over GST control)
6 | TTAGCA | 1.29 fold enrichment (6-mer frequency, TF over GST control) | 1.26 fold enrichment (6-mer frequency, TF over GST control) | 1.16 fold enrichment (6-mer frequency, TF over GST control) | 1.23 fold enrichment (6-mer frequency, TF over GST control) | 1.19 fold enrichment (6-mer frequency, TF over GST control) | 1.15 fold enrichment (6-mer frequency, TF over GST control) | 1.19 fold enrichment (6-mer frequency, TF over GST control) | 1.25 fold enrichment (6-mer frequency, TF over GST control)
7 | TGGCAT | 1.11 fold enrichment (6-mer frequency, TF over GST control) | 1.1 fold enrichment (6-mer frequency, TF over GST control) | 1.14 fold enrichment (6-mer frequency, TF over GST control) | 1.09 fold enrichment (6-mer frequency, TF over GST control) | 1.1 fold enrichment (6-mer frequency, TF over GST control) | 1.06 fold enrichment (6-mer frequency, TF over GST control) | 1.23 fold enrichment (6-mer frequency, TF over GST control) | 1.25 fold enrichment (6-mer frequency, TF over GST control)
8 | TCTTTA | 1.1 fold enrichment (6-mer frequency, TF over GST control) | 1.4 fold enrichment (6-mer frequency, TF over GST control) | 1.2 fold enrichment (6-mer frequency, TF over GST control) | 1.2 fold enrichment (6-mer frequency, TF over GST control) | 1.25 fold enrichment (6-mer frequency, TF over GST control) | 1.19 fold enrichment (6-mer frequency, TF over GST control) | 1.25 fold enrichment (6-mer frequency, TF over GST control) | 1.22 fold enrichment (6-mer frequency, TF over GST control)
9 | TTCCCA | 1.24 fold enrichment (6-mer frequency, TF over GST control) | 1.25 fold enrichment (6-mer frequency, TF over GST control) | 1.15 fold enrichment (6-mer frequency, TF over GST control) | 1.25 fold enrichment (6-mer frequency, TF over GST control) | 1.27 fold enrichment (6-mer frequency, TF over GST control) | 1.42 fold enrichment (6-mer frequency, TF over GST control) | 1.25 fold enrichment (6-mer frequency, TF over GST control) | 1.33 fold enrichment (6-mer frequency, TF over GST control)
